Values joined by “and” are separate entries in the source; they are usually repeats but may differ in a detail not shown here. Identical values can stand only once. Records with an inconclusive call do not appear. Active and inactive are the calls of the source. Unless noted, the rule behind the calls is not given here.

The nature of assay [1]: compounds altering circadian rhythm period length – cell-based, LOPAC library, luminescence reporter (AID 2774).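 Note: values are relative to mean of DMSO wells on each plate.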 To be noted: circadian reporter cells, at 7 µM, actives lie on both sides.
Assay [2] has as its system Hepatitis C virus NS3 helicase. Description: blockers of NS3h binding to ssDNA – biochemical, fluorescence polarization, LOPAC1280 library, primary screen (AID 687035; in the data active = inhibition above about 37%). The following applies: Purified HCV NS3 helicase, Cy5-dT15 ssDNA binding fluorescence polarization; stronger effect = higher value; concentration not given here.
A short description of assay [3]: compounds altering Cy5-DNA-NS3h complex signal – biochemical, LOPAC1280, artefact control for HCV NS3 helicase inhibitor project (AID 687037). To be noted: Cy5-DNA-NS3h complex fluorescence interference counterscreen.
For assay [4], the system named is Aerobactin synthetase IucA (Klebsiella pneumoniae). As to the kind of experiment: inhibition of K. pneumoniae IucA enzyme – biochemical, Tocris library, absorbance (AID 1345561).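 Note: 100% = enzyme without compound and 0% = no enzyme.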 The following applies: purified IucA enzyme assay, absorbance (OD) read-out; stronger effect = lower value;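 tested at 8 µM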.
The nature of assay [5]: viability loss in pontine glioma line – cell-based, SU-DIPG-XIII, MIPE4.0, CellTiter-Glo, qHTS, dose response (AID 1347061; cut-off not given, nearly all actives have AC50 up to about 37 µM;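 note: cells exposed to compound for 48 hours before readout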). To be noted: CellTiter-Glo ATP luminescence.
Assay [6] is described as follows: viability loss in pontine glioma line – cell-based, JHH-DIPG-1, MIPE4.0, CellTiter-Glo, qHTS, dose response (AID 1347062; cut-off not given, nearly all actives have AC50 up to about 27 µM;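 for AC50: cells exposed to compound for two days before readout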). To be noted: JHH-DIPG-1 viability, CellTiter-Glo ATP luminescence.
Assay [7] in a line: viability loss in pontine glioma line – cell-based, SU-DIPG-IV, MIPE4.0, CellTiter-Glo, qHTS, dose response (AID 1347063; cut-off not given, nearly all actives have AC50 up to about 30 µM;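 note: compound exposure lasted 48 hours before the viability readout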). To be noted: CellTiter-Glo ATP luminescence.
Assay [8] is described as follows: growth inhibition of DIPG cells – cell-based, MIPE4.0 library, CellTiter-Glo luminescence, qHTS (AID 1347066; cut-off not given, nearly all actives have AC50 up to about 30 µM;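 note: cells exposed to compound for 48 hours before readout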). The following applies: SU-DIPG-VI viability, CellTiter-Glo ATP luminescence.
The nature of assay [9]: viability loss with induced miR-34 in A549 – imaging, A549 dox-inducible miR-34, nuclei and caspase counts, primary screen (AID 1347080;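 active = compounds whose cell count with miR-34 switched on is under 0.7 times the count with it off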). The following applies: A549 miR-34 inducible, Hoechst nuclei count, 48 h.
A short description of assay [10]: blockers of cellular phospholipid synthesis – cell-based, LOPAC library, screen 4, primary screen (AID 1347384). To be noted: animal cells, phospholipid biosynthesis inhibition screen; at 10 µM.
Assay [11] can be described thus: MELAS cybrid and Rieske KO viability enhancers – cell-based, MELAS cybrids, Rieske KO mouse fibroblasts, CellTiter-Glo, primary screen (AID 1508586;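 active = mean z-score across replicates of 1.96 or higher in either the MELAS or the Rieske mutant cell line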;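 note: z relative to plate mean and SD of compound and empty wells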). To be noted: low glucose.
Assay [12] in a line: galactose survival enhancers in mitochondrial complex I cybrids – cell-based, galactose medium, ATP luminescence, primary screen (AID 1645843;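 active = z-score of at least 1.8 in each of two replicates, scored against plate mean and spread of sample wells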;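 note: positive z means more ATP and so rescue of galactose-driven cybrid death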). To be noted: complex I mutant cybrid cells, 72 h, stronger effect = higher value.
Assay [13] is described as follows: viability loss in pontine glioma line – cell-based, SU-DIPG-XIII, MIPE5.0, CellTiter-Glo, qHTS, dose response (AID 1347064; cut-off not given, nearly all actives have AC50 up to about 23 µM;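 for AC50: cells exposed to compound for 48 hours before the viability read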). To be noted: CellTiter-Glo ATP luminescence.
A short description of assay [14]: JHH-DIPG-1 glioma cell viability, MIPE5.0 library, CellTiter-Glo luminescence, qHTS (AID 1347067; cut-off not given, nearly all actives have AC50 up to about 26 µM;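 note: cells exposed to compound for 48 hours before readout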). To be noted: JHH-DIPG-1 glioma viability, CellTiter-Glo ATP luminescence.
A short description of assay [15]: growth inhibition of DIPG cells – cell-based, MIPE5.0 library, qHTS (AID 1347068; cut-off not given, nearly all actives have IC50 up to about 30 µM). To be noted: SU-DIPG-XXV viability.
Assay [16] is described as follows: chitosan synthesis blockers in C. neoformans – flow cytometry, Cibacron Brilliant Red staining (AID 1347148).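 Note: compound exposure lasted three days at 37 degrees C.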 To be noted: Cryptococcus neoformans chitosan, stronger effect = lower value; at 10 µM unless noted.
Assay [17] in a line: P. berghei load reduction in hepatocytes – cell-based, HepG2, luciferase luminescence, HepG2 viability, primary screen (AID 624349; in the data active = parasite load remaining mostly below about 12%, no sharp cut-off; inactive = mostly above about 10%;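 note: 100% = mean of DMSO negative control wells on the same plate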). The following applies: P. berghei liver stage in HepG2, luciferase luminescence, concentration not given here; parasite load remaining: stronger effect = lower value; viability: measured here: HepG2 viability without parasites.
The mark [18] stands for this setting: stronger effect = lower value, cell number ratio, induced over uninduced.
The mark [19] stands for this setting: measured here: relative caspase fold change +Dox/-Dox.
[20] abbreviates: measured here: total cells with miR-34 induction, stronger effect = lower value.
[21] abbreviates: measured here: total cells without miR-34 induction.
The mark [22] stands for this setting: MELAS cybrid survival, CellTiter-Glo 48 h, stronger effect = higher value.
Setting [23] is: Rieske KO mouse fibroblast survival, CellTiter-Glo 72 h.

Take `Cc1cccc(C#Cc2ccccc2)n1`: the period change in assay [1] was 0.065 h (inactive). In addition, the inhibition in [2] is -1% (inactive). Besides, the fluorescence ratio (interference) in assay [3] is 1 (inactive). In assay [4], the remaining activity was 102% (inactive). Moreover, the outcome in assay [5], in assay [6], in [7], in [8] and in [10] was inactive. In addition, the fold change in [9] (setting [18]) is 1.16 (inactive) and 0.932 (inactive) and 0.863 (inactive); in assay [9] (setting [19]), 0.95 and 0.499 and 0.79. The cell count was 8900 and 6820 and 7820 in [9] (setting [20]); 7690 and 7310 and 9060 in assay [9] (setting [21]). Also, the z-score is -0.0615 (inactive) in assay [11] (setting [22]); 0.0234 in [11] (setting [23]); 1.15 (inactive) and 1.02 (inactive) in assay [12].
For the compound `CNC(=O)[C@H]1O[C@@H](n2cnc3c(NCc4cccc(I)c4)nc(Cl)nc32)[C@H](O)[C@@H]1O`, the remaining activity in assay [4] is 96.8% (inactive). Besides, the AC50 in assay [13] was 16.6 µM (active); in assay [14], 23.5 µM (active). Also, the result in assay [15] was inactive. In addition, the fold change in assay [9] (setting [18]) was 0.954 (inactive); in assay [9] (setting [19]), 0.816. The results for the cell count in [9] (setting [20]) and in assay [9] (setting [21]) were 5880 and 6160, respectively. The z-score in assay [12] was -0.4 (inactive).
For the compound `FC(F)(F)c1ccc(/C=C/c2nc(COc3ccc(CCCCn4ccnn4)cc3)co2)cc1`, the remaining activity in assay [4] was 112% (inactive). For the same compound, the call in assay [5], in [6], in assay [13] and in assay [8] was inactive. Also, the fold change is 1.08 (inactive) in [9] (setting [18]) and 2.06 in assay [9] (setting [19]). Also, the cell count was 4070 in assay [9] (setting [20]) and 3770 in assay [9] (setting [21]). In assay [12], the z-score was -0.935 (inactive).
As to `Cc1ccc(NC(=O)c2cccc(N(C)C)c2)cc1NC(=O)c1ccc(O)cc1`, the remaining activity in assay [4] was 115% (inactive). Further, the AC50 in assay [5] was 0.662 µM (active); in [6], 3.32 µM (active); in assay [7], 0.935 µM (active). Further, the compound was classed as inactive in assay [15]. The fold change in [9] (setting [18]) is 1.11 (inactive) and 0.903 (inactive) and 0.921 (inactive); in [9] (setting [19]) it was 0.888 and 0.797 and 0.511. For the same compound, the cell count is 2990 and 8110 and 7940 in assay [9] (setting [20]); 2700 and 8980 and 8620 in assay [9] (setting [21]). Further, the fold fluorescence in assay [16] was 3.78 [at 128.4 µM] (inactive). For the same compound, the results for the z-score in assay [11] (setting [22]), in assay [11] (setting [23]) and in [12] were -0.437 (inactive), 0.706 and 1.09 (inactive), respectively.
On to `O=S(=O)(NCCNC/C=C/c1ccc(Br)cc1)c1cccc2cnccc12`, for which, in assay [1], the period change was -0.05 h (inactive). In addition, the parasite load remaining in assay [17] is 26.7% (inactive). For the same compound, the viability in assay [17] was determined as 66.5%. Further, the remaining activity in assay [4] is 114% (inactive). The AC50 in assay [7] and in [14] was 16.6 µM (active) each time. In assay [15], the compound was called inactive. Also, the fold change in [9] (setting [18]) was 0.909 (inactive) and 1.06 (inactive); in assay [9] (setting [19]) it was 1.15 and 1.08. Further, the cell count was 2930 and 6810 in assay [9] (setting [20]); 3220 and 6450 in assay [9] (setting [21]). Also, in [16], the fold fluorescence was 7.62 [at 112 µM] (inactive). In addition, the z-score in assay [12] was -0.61 (inactive).
For `CN(CCOc1ccc(-c2ccc3c(c2)OCO3)cc1C(C)(C)C)CC(=O)O`, in assay [4], the remaining activity was 102% (inactive). In [14], the AC50 was 23.5 µM (active). Besides, in [15], the call was inactive. The fold change was 0.865 (inactive) in assay [9] (setting [18]) and 1.03 in assay [9] (setting [19]). In addition, the cell count in [9] (setting [20]) is 7520; in [9] (setting [21]), 8690. Moreover, the z-score in [12] was -0.035 (inactive).

The values are drawn from PubChem BioAssay.
